# Where “and” joins values, the source holds several entries; their conditions need not be identical. Equal values may be shown once. Inconclusive results are not listed. Entries that show only a call come without a potency. Calls of active or inactive are those of the source. Calls follow the shape of the dose curve; as a rule, active = well fitted cell-killing curve with a large enough effect; inconclusive = small, poorly fitted or top-dose-only effect; inactive = flat fitted curve, though single readings scatter.
# Experiment: Cell Viability - LYMP2-006 (AID 978)
# Conditions: LYMP2-006 lymphoblastoid cell viability, qHTS; series mostly up to 92.2 µM
# Summary of the method: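 Human lymphoblastoid cells, 2500 per well, were preincubated 5 hr at 37 C, then exposed to compounds for 24 hr at 37 C in complete medium. Viability was read as intracellular ATP by CellTiter-Glo luminescence; AC50 from Hill-equation fits of qHTS concentration-response data.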
# Also: nearly all actives have a fitted effect of over 60% in size.
# Potency is read from the fitted curve at half-maximal effect.
row,SMILES,Potency
1,S=C=S,inactive
2,CCCCCCCCOC(=O)c1ccccc1C(=O)OCCCCCCCC,inactive
3,C=CCN=C=S,inactive
4,NNC(N)=O,inactive
5,O=C(O)C(Cl)(Cl)Cl,inactive
6,[O]=[Cd],inactive
7,O=C1CCO1,inactive
8,COc1ccc2c(c1OC)C(=O)OC2C1c2cc3c(cc2CCN1C)OCO3 (stereo unspecified),inactive
9,Clc1ccccc1Cl,inactive
10,[Cl-].[Cl-].[Hg+2],15.8 µM (active)
11,COC1=CC(=O)O[C@@H](/C=C/c2ccccc2)C1,inactive
12,CC(C)Nc1ccc(Nc2ccccc2)cc1,25.1 µM (active)
13,C[C@]12CCC(=O)C[C@@H]1CC[C@@H]1[C@@H]2CC[C@]2(C)[C@@H](O)CC[C@@H]12,inactive
14,ClC(Cl)(Cl)Cl,inactive
15,O=Cc1ccco1,inactive
16,ClCC1CO1 (stereo unspecified),inactive
17,ClC=C(Cl)Cl,inactive
18,CC(C)CCON=O,inactive
19,Oc1cc(Cl)c(Cl)cc1Cl,inactive
20,CCCCCl,inactive
21,C[C@H]1CCC[C@H](O)CCCCCc2cc(O)cc(O)c2C(=O)O1,inactive
22,O=[N+]([O-])c1ccc(F)c([N+](=O)[O-])c1,inactive
23,O=C1C2CC=CCC2C(=O)N1SC(Cl)(Cl)Cl (stereo unspecified),7.94 µM (active) and 10 µM (active)
24,O=C/C=C/c1ccccc1,inactive
25,O=[N+]([O-])c1ccccc1,inactive
26,CCOC(=O)c1ccccc1C(=O)OCC,inactive
27,[O]=[Cr](=[O])([OH])[O][Cr](=[O])(=[O])[OH],12.6 µM (active) and 15.8 µM (active) and 10 µM (active)
28,O=CC=O,inactive

# Experiment: Cell Viability - LYMP2-008 (AID 980)
# Conditions: LYMP2-008 lymphoblastoid cell viability, qHTS; series mostly up to 92.2 µM
# Summary of the method: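 Cells seeded at 2500/well and rested 5 hr at 37 C; compounds added over a concentration range and incubated 24 hr at 37 C; CellTiter-Glo added, 30 min at room temperature; luminescence read and AC50 fitted with Hill model.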
row,SMILES,Potency
1,S=C=S,inactive
2,CCCCCCCCOC(=O)c1ccccc1C(=O)OCCCCCCCC,inactive
3,C=CCN=C=S,inactive
4,NNC(N)=O,inactive
5,O=C(O)C(Cl)(Cl)Cl,inactive
6,[O]=[Cd],inactive
7,O=C1CCO1,inactive
8,COc1ccc2c(c1OC)C(=O)OC2C1c2cc3c(cc2CCN1C)OCO3 (stereo unspecified),inactive
9,Clc1ccccc1Cl,inactive
10,C[C@H]1CC[C@@H]2[C@@H](C)[C@H]3[C@H](C[C@H]4[C@@H]5CC=C6CC(O[C@@H]7O[C@H](CO)[C@H](O)[C@H](O[C@@H]8O[C@H](CO)[C@@H](O)[C@H](O)[C@H]8O)[C@H]7O[C@H]7O[C@@H](C)[C@H](O)[C@@H](O)[C@H]7O)CC[C@]6(C)[C@H]5CC[C@]34C)N2C1 (stereo partly specified),50.1 µM (active)
11,COC1=CC(=O)O[C@@H](/C=C/c2ccccc2)C1,inactive
12,CC(C)Nc1ccc(Nc2ccccc2)cc1,39.8 µM (active)
13,C[C@]12CCC(=O)C[C@@H]1CC[C@@H]1[C@@H]2CC[C@]2(C)[C@@H](O)CC[C@@H]12,inactive
14,ClC(Cl)(Cl)Cl,inactive
15,O=Cc1ccco1,inactive
16,ClCC1CO1 (stereo unspecified),inactive
17,ClC=C(Cl)Cl,inactive
18,CC(C)CCON=O,inactive
19,Oc1cc(Cl)c(Cl)cc1Cl,inactive
20,CCCCCl,inactive
21,C[C@H]1CCC[C@H](O)CCCCCc2cc(O)cc(O)c2C(=O)O1,inactive
22,CC(C)(C)c1cc(O)ccc1O,inactive
23,O=C1C2CC=CCC2C(=O)N1SC(Cl)(Cl)Cl (stereo unspecified),12.6 µM (active) and 10 µM (active)
24,O=C/C=C/c1ccccc1,inactive
25,O=[N+]([O-])c1ccccc1,inactive
26,CCOC(=O)c1ccccc1C(=O)OCC,inactive
27,[O]=[Cr](=[O])([OH])[O][Cr](=[O])(=[O])[OH],12.6 µM (active) and 10 µM (active)
28,O=CC=O,inactive

# Source: PubChem BioAssay (NCATS)
